# D1 agonist – activates the human D1 dopamine receptor; activation, % at 2 µM; 1% of 360,000 active; P21728; HEK293 T-REx D1 cells, calcium flux, agonist mode; note: 0% is about no effect
# Target sequence (P21728 whole entry, looked up): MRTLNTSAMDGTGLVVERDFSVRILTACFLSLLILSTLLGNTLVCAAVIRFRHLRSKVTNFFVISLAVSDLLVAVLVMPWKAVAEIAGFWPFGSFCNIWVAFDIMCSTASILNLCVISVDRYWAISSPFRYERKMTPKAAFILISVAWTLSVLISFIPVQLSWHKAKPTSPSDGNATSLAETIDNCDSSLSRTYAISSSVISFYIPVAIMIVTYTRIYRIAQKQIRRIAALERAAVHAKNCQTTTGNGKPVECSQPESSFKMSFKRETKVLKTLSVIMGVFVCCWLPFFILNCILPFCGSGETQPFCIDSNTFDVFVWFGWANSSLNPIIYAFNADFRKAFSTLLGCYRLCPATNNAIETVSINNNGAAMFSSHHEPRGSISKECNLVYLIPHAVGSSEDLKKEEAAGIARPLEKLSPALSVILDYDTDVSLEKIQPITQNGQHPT
#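 Agonism was scored from calcium flux recorded over 180 s (1 read/s) after pintool compound addition, following a 10-cycle baseline. Cells were inducible force-coupled HEK293 TREx D1, plated overnight at 30 C and loaded with no-wash calcium dye.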
# TRHR agonist – activates the human TRH receptor | TRHR cells, calcium flux fluo-8, FDSS agonist mode | P34981 | 0.18% of 360,000 active | activation, % at 2 µM; note: 0% is about no effect
#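 Read-out: compound-evoked intracellular calcium rise in TRHR cells, fluo-8 dye, kinetic FDSS fluorescence at 1 s/cycle following a 10-cycle baseline. Cells cultured overnight before dye loading (30 min–1.5 h, RT).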
# D1 potentiator – enhances dopamine response at the human D1 receptor; P21728; HEK293 TREx D1 cells, calcium flux, dopamine EC20 potentiation; potentiation, % at 10 µM; AID 504651; 0.036% of 360,000 active; in the data active = potentiation above about 30%; note: 0% is about no effect
# TRHR enhancer – allosteric enhancers of human TRH receptor; P34981; TRHR cells, fluo-8 calcium fluorescence, EC20 TRH enhancement; enhancement, % at 2 µM; 0.66% of 360,000 active; in the data active = enhancement above about 30%; note: 0% is about no effect
#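 TRHR-expressing cells loaded with fluo-8 calcium dye were read kinetically (ex 480/em 530) during compound addition, then stimulated with an EC20 of TRH (10 nM final). Enhancement of the Gq-mediated intracellular calcium response was scored.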
# D1 antagonist – antagonists of human D1 dopamine receptor | P21728 | HEK293 TREx D1 cells, calcium flux, dopamine EC80; hits give low values | activity change, negative = inhibition, % at 10 µM | 3.2% of 360,000 active | AID 504652; in the data active = activity change below about -30%; note: % is set by controls: 0 for no effect and ±100 for the full control effect
#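 After overnight tetracycline induction at 30 C, force-coupled D1 HEK293 cells took up a no-wash calcium dye at room temperature. Compounds were added and monitored 180 s, and the response to EC80 dopamine was then recorded.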
# An asterisk follows results filed as active; nt = no result given; ! = not confirmed by another sample. Compounds with a hit are over-represented: about 4.6% of the library has one in this group of screens. Cut-off read from the data, not from the text of the source, unless noted: active = activation above about 30%; inactive = the rest.
SMILES,D1 agonist,TRHR agonist,D1 potentiator,TRHR enhancer,D1 antagonist
OCCN(CCO)CC(O)COc1ccc(C23CC4CC(CC(C4)C2)C3)cc1 (stereo unspecified),31*,0,2,2,23
O=C1CSC(c2ccc(Cl)cc2Cl)N1c1ccccn1 (stereo unspecified),1,-1,30*,-9,0
COc1cc(OC)c(NC(=O)C2=C(C)C(=O)OC23CCCCCC3)cc1Cl,-1,0,-6,14,-70*
CCOc1ccc(CNC(=O)Cn2nc(C)c3c(C)n(-c4ccc(C)cc4)nc3c2=O)cc1,1,-1,-2,-17,-50*!
COc1ccccc1C(=O)Nc1ccc(S(=O)(=O)Nc2nccs2)cc1,4,1,nt,1,-31*
Cc1cc(Cl)c2oc(C(=O)NCCN3CCOC3=O)c(C)c2c1,1,0,1,7,2
O=C(NCc1ccccc1)c1ccc(S(=O)(=O)NCc2ccco2)cc1,1,0,-4,2,-9
Cc1ccc(CC(=O)Nc2ccc(F)c([N+](=O)[O-])c2)cc1,9,-1,-9,-4,-43*
CCOC(=O)c1nn(-c2ccc(C)cc2)c(=O)c2c(N)scc12,0,0,6,3,-12
COc1ccc(S(=O)(=O)N2CCOCC2)cc1NC(=O)C1CCCN1C(=O)c1cccs1 (stereo unspecified),3,-1,-6,-4,-62*
CCOCCc1nn2c(=O)cc(CSCC(=O)Nc3cc(C)cc(C)c3)nc2s1,1,0,-3,12,5
O=C1c2[nH]nc(-c3ccc(Br)cc3)c2C(c2cccc(O)c2)N1c1ccc(Cl)cc1 (stereo unspecified),5,2,-1,29,2
CC(=O)c1c(C)[nH]c(C(=O)OCC(=O)c2c[nH]c3ccccc23)c1C,4,0,-3,-1,-31*
COc1ccc(CCNc2nc(-c3ccc(C)cc3)cc(C(F)F)n2)cc1OC,1,1,0,3,22
C/C(=N\Nc1ccc([N+](=O)[O-])cc1)c1ccc(N2CCOCC2)cc1,39*,19,-2,4,-1
c1ccc(CCCNc2ncnc3nc[nH]c23)cc1,193*,0,2,-2,-57*
COc1cccc(-c2noc(C3CCCN(C(=O)CC(C)(C)C)C3)n2)c1 (stereo unspecified),2,0,-6,7,-67*
CCC(=O)N1CCc2cc(S(=O)(=O)NC(C(=O)NCCc3cccc(C)c3)C(C)C)ccc21 (stereo unspecified),0,-1,-2,-2,-62*
CCCCCc1ccc(OCCCC[n+]2ccccc2)c(CCCCC)c1,96*,1,0,0,-24
CCN1CCCC1CNCc1cccc(OC)c1OCc1ccccc1F (stereo unspecified),1,0,-3,0,7
Cc1ccc(CNC(=O)CN2C(=O)CSc3ccc(S(=O)(=O)N(C)C)cc32)cc1,3,0,0,5,1
Cc1cc(=O)[nH]c(SCC(=O)c2c(N)n(C)c(=O)n(C)c2=O)n1,-3,0,-5,7,-13
O=C(O)c1ccccc1C(=O)c1ccc(Br)s1,3,0,2,-4,-34*
O=C1CCC(=O)N1CN(Cc1ccco1)CN1C(=O)CCC1=O,1,0,-6,-7,-77*
C[N+]1(CC(O)COCC2COc3ccccc3O2)CCOCC1 (stereo unspecified),2,0,5,0,-3
SMILES,D1 agonist,TRHR agonist,D1 potentiator,TRHR enhancer,D1 antagonist
Cc1cc(NC(=O)CSCC(=O)Nc2ccccc2OC(F)F)no1,1,0,0,2,3
CN(CC(=O)Nc1ccc(Cl)cc1)C(=O)c1cccc(S(=O)(=O)NCc2ccccc2)c1,2,0,6,0,-9
CCOC(=O)C1=C(O)/C(=C/c2cn(CC(=O)N3CCCC3)c3ccccc23)SC1=Nc1ccccc1,32*,16,-4,-1,-9
O=C(CN1CCOCC1)Nc1cc(C(F)(F)F)ccc1Cl,3,-2,-3,-2,1
C=CCn1c(Oc2ccc(C=O)cc2OCC)nc2c1c(=O)n(C)c(=O)n2C,1,0,-13,2,-61*
O=C(Nc1ccc(N2CCCC2)c(Cl)c1)c1ccc([N+](=O)[O-])o1,1,-1,6,13,10
Cc1nc2ccccc2n1CCc1nc2c3ccccc3nc(SCC(=O)Nc3ccc(C(C)C)cc3)n2n1,3,0,-4,5,-20
O=C(c1ccco1)N1CCN(CCOCCOc2cccc3ccccc23)CC1,1,0,2,7,-53*
COc1ccc(Nc2nc(N3CCCC3)c3ccccc3n2)cc1,6,-1,-21,7,-51*
O=C(c1ccc(S(=O)(=O)Cc2cc(F)ccc2F)c([N+](=O)[O-])c1)N1CCCCC1,6,0,2,-2,-5
C=CCn1c(SCC(=O)NC2CCCCC2)nnc1-c1ccccn1,3,0,-7,0,-32*
Cc1ccccc1N1CCN(C2CCCN(C(=O)CN3CCCC3=O)C2)CC1 (stereo unspecified),1,0,1,-14,19
COc1ccc2[nH]c(=O)c(CN(Cc3nnnn3Cc3ccccc3)CC3CCCO3)cc2c1 (stereo unspecified),0,-1,-5,-6,-4
O=C1CC(NNC(=O)c2ccccc2)C(=O)N1 (stereo unspecified),2,0,-5,-5,-40*
Cc1[nH]n(-c2ccccc2)c(=O)c1N=Nc1cccc(C(=O)O)c1,1,1,3,1,-37*
COc1ccc(CN(C(=O)c2snc(C(N)=O)c2N)C(C(=O)NC2CCCC2)c2ccc(OC)c(OC)c2)cc1 (stereo unspecified),3,0,3,15,-5
COc1ccc(C(=O)N(CCCO)C(C)C(=O)NC2CCCCC2)cc1OC (stereo unspecified),5,1,-9,-7,5
Cc1ccc(CNC(=O)C(C)OC(=O)c2ccco2)cc1 (stereo unspecified),1,0,-3,0,-7
Cc1cc(/C=c2\sc3nc4ccccc4n3c2=O)c(C)n1-c1ccc(C(=O)O)cc1,2,1,-1,-3,-7
C/C(=N\NC(=O)c1ccc(OC2CCCC2)cc1)c1ccc(O)cc1,4,-1,-3,8,-9
COc1cccc(-c2nc3c(c(=O)[nH]c(=O)n3Cc3ccccc3)n2CCO)c1OC(F)F,5,-1,-3,7,-43*
CCN(CC)CCOC(=O)c1ccc(NC(=O)CCCN2C(=O)S/C(=C/c3ccc(OC)cc3)C2=S)cc1,3,1,-9,0,-65*
Cc1ccccc1CS(=O)(=O)CCC(=O)NCCCN1CCOCC1,0,-1,0,-5,-44*
CN1C(=O)/C(=C\c2cccc(OCc3ccccc3)c2)SC1=S,1,1,-3,4,-34*
CC(NC(=O)[C@H](C)NC(=O)N1CCn2c1nc1ccccc12)c1ccccc1 (stereo partly specified),2,-1,2,8,2

# Bioassay records deposited in PubChem BioAssay by National Center for Advancing Translational Sciences (NCATS).
